Source: PubChem BioAssay (EPA / NIEHS)
Records with an inconclusive call do not appear. Activity calls are given as the source filed them. The calls were made as follows, unless noted: active = hit-call score of the fitted dose curve at least 0.9, where 1 is the maximum; inconclusive = response in the unintended direction; inactive = score below 0.9.

How the values were obtained:
[1] = target: Nucleoli Translocation, AR (gene 367) (UniProt P10275); assay: UPITT_HCI_U2OS_AR_TIF2_Nucleoli_Agonist: University of Pittsburgh U2OS Androgen Receptor-Transcriptional Intermediary Factor 2 (AR-TIF2) Agonism High Content Imaging Assay for Nucleoli Translocation (AID 2283998)
Outline: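 U2OS cells expressing RFP-tagged human AR and GFP-tagged TIF2; red fluorescence in nucleoli quantified by high-content imaging. Primary screen at 20 uM final (0.2% DMSO); concentration-response 0.195–50 uM (0.5% DMSO), fitted upward versus DMSO.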

[2] = target: Ratio of Nucleoli Translocation and Cytoplasm, AR (gene 367) (UniProt P10275); assay: UPITT_HCI_U2OS_AR_TIF2_Nucleoli_Cytoplasm_Ratio_Antagonist: University of Pittsburgh U2OS Androgen Receptor-Transcriptional Intermediary Factor 2 (AR-TIF2) Antagonism High Content Imaging Assay for Ratio of Nucleoli Translocation and Cytoplasm (AID 2283999);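 also: antagonists lower the DHT-driven ratio of nucleolar to cytoplasmic red signal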
Outline: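 This antagonist-mode endpoint tracks AR-RFP localisation, the nucleolus-to-cytoplasm intensity ratio, in TIF2-GFP-coexpressing U2OS cells. DMSO stays at or below 0.5%; testing spans 20 uM single-dose and 0.195–50 uM series, with DHT setting the activity baseline.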

[3] = target: Ratio of Nucleoli Translocation and Cytoplasm, AR (gene 367) (UniProt P10275); assay: UPITT_HCI_U2OS_AR_TIF2_Nucleoli_Cytoplasm_Ratio_Agonist: University of Pittsburgh U2OS Androgen Receptor-Transcriptional Intermediary Factor 2 (AR-TIF2) Agonism High Content Imaging Assay for Ratio of Nucleoli Translocation and Cytoplasm (AID 2284000);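 also: hits raise the red nucleolar to cytoplasm ratio above vehicle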
Outline: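 Primary screen at 20 uM final (0.2% DMSO), then triplicate confirmation and dose-response from 0.195 to 50 uM final (0.5% DMSO). Cells: U2OS with AR-RFP and TIF2-GFP. Endpoint is the nucleoli/cytoplasm red-fluorescence ratio, gain-of-signal vs DMSO.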

[4] = CCTE_Harrill_HTTr_Viability_MCF7: CCTE's 6-hour Cell Viability Assessment for the High-Throughput Transcriptomics (HTTr) Platform, in MCF-7 cells cultured in DMEM + 10% fetal bovine serum, Harrill Lab (AID 2284010; active = hit-call score of the fitted dose curve at least 0.9, where 1 is the maximum; inactive = score below 0.9)
Outline: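 Eight-point concentration series, six-hour exposure. Propidium iodide exclusion imaged to assess membrane integrity as a cytotoxicity readout; bidirectional fitting was done with DMSO as negative control and activity baseline.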

[5] = CCTE_Harrill_HTTr_CellCount_MCF7: CCTE's Cell Proliferation Assessment for the High-Throughput Transcriptomics (HTTr) Platform, Harrill Lab (AID 2284012);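 also: count of Hoechst-stained nuclei per well by high-content imaging in MCF-7 cells; cells exposed to compound for six hours; intended direction is loss of nuclei count meaning fewer cells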
Outline: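 For this full-screen endpoint, MCF-7 cultures received eight compound dilutions for six hours. Well nuclei counts from Hoechst imaging were analyzed relative to DMSO.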

[6] = CCTE_Harrill_HTTr_Apoptosis_MCF7: CCTE's 6-hour Apoptosis Assessment for the High-Throughput Transcriptomics (HTTr) Platform, in MCF-7 cells cultured in DMEM + 10% fetal bovine serum, Harrill Lab (AID 2284011; active = hit-call score of the fitted dose curve at least 0.9, where 1 is the maximum; inactive = score below 0.9)
Outline: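 MCF-7 cells in DMEM + 10% FBS exposed 6 h to chemicals over an eight-point dilution series. Caspase-3/7 activation imaged by high-content CellEvent Green staining; fitted bidirectionally versus DMSO.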

Measured: outcome

Sequence of Ratio of Nucleoli Translocation and Cytoplasm, AR (gene 367) (P10275 whole entry, looked up): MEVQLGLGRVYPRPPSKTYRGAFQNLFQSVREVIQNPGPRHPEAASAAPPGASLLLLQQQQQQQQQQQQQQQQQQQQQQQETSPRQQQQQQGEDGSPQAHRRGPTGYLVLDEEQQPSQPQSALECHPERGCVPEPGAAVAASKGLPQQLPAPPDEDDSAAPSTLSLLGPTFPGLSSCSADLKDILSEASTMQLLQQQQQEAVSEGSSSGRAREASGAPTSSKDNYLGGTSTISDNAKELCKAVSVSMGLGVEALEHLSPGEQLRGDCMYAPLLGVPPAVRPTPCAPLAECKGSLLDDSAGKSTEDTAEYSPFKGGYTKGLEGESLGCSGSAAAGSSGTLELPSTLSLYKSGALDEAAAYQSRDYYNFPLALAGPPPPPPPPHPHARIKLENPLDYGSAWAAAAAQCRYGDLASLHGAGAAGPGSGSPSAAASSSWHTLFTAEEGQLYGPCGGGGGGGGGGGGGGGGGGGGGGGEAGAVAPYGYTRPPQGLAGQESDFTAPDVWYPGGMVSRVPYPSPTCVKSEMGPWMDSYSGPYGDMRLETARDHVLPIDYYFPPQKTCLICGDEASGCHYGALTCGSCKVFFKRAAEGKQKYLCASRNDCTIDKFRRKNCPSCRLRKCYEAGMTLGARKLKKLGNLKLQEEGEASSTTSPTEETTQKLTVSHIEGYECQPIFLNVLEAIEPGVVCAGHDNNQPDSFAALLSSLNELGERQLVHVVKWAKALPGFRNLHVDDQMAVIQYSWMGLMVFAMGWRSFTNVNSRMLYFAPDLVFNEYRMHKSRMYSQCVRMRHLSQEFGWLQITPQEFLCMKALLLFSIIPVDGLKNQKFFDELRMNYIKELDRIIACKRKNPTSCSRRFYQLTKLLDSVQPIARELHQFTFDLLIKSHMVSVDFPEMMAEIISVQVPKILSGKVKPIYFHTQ
Sequence of Nucleoli Translocation, AR (gene 367) (P10275 whole entry, looked up): as above

Clc1c(Cl)c(Cl)c2c(c1Cl)Oc1c(Cl)c(Cl)c(Cl)c(Cl)c1O2
not listed: [6]
inactive: all other assays above

ClC=C(Cl)CCl
inactive: [4] | [6] | [5]
